# Experimental data: article PMC7862700, “An all-to-all approach to the identification of sequence-specific readers for epigenetic DNA modifications on cytosine”
# What was measured:
# Assay in all cases: DAPPL (digital affinity profiling via proximity ligation, sequencing); 10 mM Tris-HCl pH 7.5, 50 mM NaCl, 1 mM DTT, 4% glycerol, room temperature, 30 min; GST-TFs on glutathione beads, 16-mer random dsDNA library, 0.1% formaldehyde crosslink after washing; high values mean tight binding
# FEV = target: T1, FEV (Homo sapiens, UniProt Q99581 1-238); conditions: protein: recombinant; tags: N-terminal GST; dsDNA, one strand shown
# T1 sequence: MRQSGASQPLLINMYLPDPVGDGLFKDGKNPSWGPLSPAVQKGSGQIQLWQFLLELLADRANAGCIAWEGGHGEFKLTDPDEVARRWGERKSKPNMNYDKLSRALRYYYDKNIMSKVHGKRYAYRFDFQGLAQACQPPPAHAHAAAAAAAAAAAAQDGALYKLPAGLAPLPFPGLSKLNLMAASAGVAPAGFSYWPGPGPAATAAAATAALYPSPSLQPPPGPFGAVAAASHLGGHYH
# Outline: (§1)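 Sequencing on an Illumina NextSeq500 followed washing, crosslinking with 0.1% formaldehyde, proximity ligation (BsaI/T4 ligase, 1 h, 37 °C) and PCR amplification of pools that had been incubated for 30 min at room temperature with 200 nmole of a random double-stranded 16-mer DNA library in Tris/NaCl/DTT/glycerol buffer. Each pool held DNA-barcoded human transcription factors, expressed in yeast as GST fusions and captured on glutathione beads, plus a tag-only sample. Binding signal is a hexamer's read frequency for a factor divided by its frequency in the tag-only sample.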
# ETV5 = ETV5 (Homo sapiens, UniProt P41161 1-510); conditions: protein: recombinant; tags: N-terminal GST; dsDNA, one strand shown
# Outline: as §1
# HSF1 = HSF1 (Homo sapiens, UniProt Q00613 1-529); conditions: protein: recombinant; tags: N-terminal GST; chain copies: 3; dsDNA, one strand shown
# Outline: as §1
# SPIC = target: T2, SPIC (Homo sapiens, UniProt Q8N5J4 1-248); conditions: protein: recombinant; tags: N-terminal GST; dsDNA, one strand shown
# T2 sequence: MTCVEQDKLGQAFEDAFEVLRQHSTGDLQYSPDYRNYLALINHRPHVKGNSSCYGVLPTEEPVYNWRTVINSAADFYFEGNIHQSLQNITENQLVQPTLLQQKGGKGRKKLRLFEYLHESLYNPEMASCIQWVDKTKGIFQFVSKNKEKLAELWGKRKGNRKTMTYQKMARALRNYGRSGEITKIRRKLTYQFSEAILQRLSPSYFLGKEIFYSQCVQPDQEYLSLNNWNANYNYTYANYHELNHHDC
# Outline: as §1
# ELF4 = ELF4 (Homo sapiens, UniProt Q99607 1-663); conditions: protein: recombinant; tags: N-terminal GST; dsDNA, one strand shown
# Outline: as §1
# ELK4 = target: T3, ELK4 (Homo sapiens, UniProt P28324-2 1-405); conditions: protein: recombinant; tags: N-terminal GST; dsDNA, one strand shown
# T3 sequence: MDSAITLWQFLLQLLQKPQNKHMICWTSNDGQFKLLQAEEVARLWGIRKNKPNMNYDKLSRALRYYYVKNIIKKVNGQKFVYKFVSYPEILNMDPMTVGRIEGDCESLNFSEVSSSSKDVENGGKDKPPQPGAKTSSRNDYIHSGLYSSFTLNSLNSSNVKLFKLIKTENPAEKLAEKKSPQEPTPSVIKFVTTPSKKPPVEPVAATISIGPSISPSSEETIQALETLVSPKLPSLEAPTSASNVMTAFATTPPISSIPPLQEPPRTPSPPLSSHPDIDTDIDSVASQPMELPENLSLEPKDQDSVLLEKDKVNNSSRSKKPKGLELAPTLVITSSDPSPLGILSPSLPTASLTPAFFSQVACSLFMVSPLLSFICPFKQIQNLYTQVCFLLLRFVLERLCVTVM
# Outline: as §1
# ETV2 = target: T4, ETV2 (Homo sapiens, UniProt O00321 1-342); conditions: protein: recombinant; tags: N-terminal GST; dsDNA, one strand shown
# T4 sequence: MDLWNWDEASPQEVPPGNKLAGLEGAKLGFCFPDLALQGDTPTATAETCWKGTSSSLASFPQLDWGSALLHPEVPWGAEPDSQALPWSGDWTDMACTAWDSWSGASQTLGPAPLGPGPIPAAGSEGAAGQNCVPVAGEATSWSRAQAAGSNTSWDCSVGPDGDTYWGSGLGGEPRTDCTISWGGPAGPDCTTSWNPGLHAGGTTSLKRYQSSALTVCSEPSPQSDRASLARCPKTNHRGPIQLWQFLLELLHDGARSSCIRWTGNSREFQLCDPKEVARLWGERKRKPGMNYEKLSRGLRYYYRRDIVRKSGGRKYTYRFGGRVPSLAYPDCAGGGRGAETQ
# Outline: as §1
# ELF3 = target: T5, ELF3 (Homo sapiens, UniProt P78545 1-371); conditions: protein: recombinant; tags: N-terminal GST; dsDNA, one strand shown
# T5 sequence: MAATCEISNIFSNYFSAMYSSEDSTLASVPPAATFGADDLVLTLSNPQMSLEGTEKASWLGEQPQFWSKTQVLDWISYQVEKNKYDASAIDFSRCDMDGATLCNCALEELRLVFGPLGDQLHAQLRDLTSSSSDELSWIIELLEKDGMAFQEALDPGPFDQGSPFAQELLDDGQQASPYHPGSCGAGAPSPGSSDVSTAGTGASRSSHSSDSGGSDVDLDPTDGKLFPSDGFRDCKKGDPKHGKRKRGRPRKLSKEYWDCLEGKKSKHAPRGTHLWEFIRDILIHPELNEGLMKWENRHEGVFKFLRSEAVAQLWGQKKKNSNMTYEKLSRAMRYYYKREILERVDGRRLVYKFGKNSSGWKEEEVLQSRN
# Outline: as §1
# CRX = CRX (Homo sapiens, UniProt O43186 1-299); conditions: protein: recombinant; tags: N-terminal GST; dsDNA, one strand shown
# Outline: as §1
# ETV1 = ETV1 (Homo sapiens, UniProt P50549 1-477); conditions: protein: recombinant; tags: N-terminal GST; dsDNA, one strand shown
# Outline: as §1
# Chain of ETV1 (P50549 whole entry): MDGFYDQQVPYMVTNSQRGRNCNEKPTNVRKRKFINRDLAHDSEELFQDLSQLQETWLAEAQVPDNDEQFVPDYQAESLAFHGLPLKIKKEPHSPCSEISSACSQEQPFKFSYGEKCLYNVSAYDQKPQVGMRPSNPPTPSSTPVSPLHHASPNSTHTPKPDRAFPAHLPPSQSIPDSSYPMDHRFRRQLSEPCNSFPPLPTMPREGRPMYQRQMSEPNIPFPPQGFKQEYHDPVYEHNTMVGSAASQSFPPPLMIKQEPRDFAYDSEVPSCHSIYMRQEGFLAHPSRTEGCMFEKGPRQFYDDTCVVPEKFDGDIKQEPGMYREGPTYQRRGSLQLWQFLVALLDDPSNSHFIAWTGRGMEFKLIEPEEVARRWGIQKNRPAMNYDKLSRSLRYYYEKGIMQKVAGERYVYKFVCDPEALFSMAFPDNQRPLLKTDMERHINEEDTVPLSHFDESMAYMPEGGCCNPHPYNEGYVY
# Chain of ETV5 (P41161 whole entry): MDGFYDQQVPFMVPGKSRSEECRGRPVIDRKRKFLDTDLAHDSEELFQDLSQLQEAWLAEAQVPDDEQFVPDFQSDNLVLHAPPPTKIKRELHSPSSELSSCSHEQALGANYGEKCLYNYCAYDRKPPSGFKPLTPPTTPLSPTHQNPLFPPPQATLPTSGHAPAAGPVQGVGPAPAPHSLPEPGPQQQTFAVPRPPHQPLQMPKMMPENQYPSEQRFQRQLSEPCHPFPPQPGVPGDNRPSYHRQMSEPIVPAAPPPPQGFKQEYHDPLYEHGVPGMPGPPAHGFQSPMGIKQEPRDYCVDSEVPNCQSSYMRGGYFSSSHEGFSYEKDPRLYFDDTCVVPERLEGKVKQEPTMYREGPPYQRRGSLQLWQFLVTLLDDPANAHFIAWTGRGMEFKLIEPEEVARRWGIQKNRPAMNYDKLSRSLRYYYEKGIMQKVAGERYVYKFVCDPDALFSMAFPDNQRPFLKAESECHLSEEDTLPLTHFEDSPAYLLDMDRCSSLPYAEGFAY
# Chain of CRX (O43186 whole entry): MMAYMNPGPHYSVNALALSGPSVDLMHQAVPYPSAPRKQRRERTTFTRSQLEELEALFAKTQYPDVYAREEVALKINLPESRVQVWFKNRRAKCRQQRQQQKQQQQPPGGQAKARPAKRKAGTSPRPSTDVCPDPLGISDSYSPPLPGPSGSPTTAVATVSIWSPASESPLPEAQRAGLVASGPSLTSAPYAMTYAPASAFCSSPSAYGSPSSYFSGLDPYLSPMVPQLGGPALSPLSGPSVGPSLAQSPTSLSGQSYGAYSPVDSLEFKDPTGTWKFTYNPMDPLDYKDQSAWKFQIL
# Chain of HSF1 (Q00613 whole entry): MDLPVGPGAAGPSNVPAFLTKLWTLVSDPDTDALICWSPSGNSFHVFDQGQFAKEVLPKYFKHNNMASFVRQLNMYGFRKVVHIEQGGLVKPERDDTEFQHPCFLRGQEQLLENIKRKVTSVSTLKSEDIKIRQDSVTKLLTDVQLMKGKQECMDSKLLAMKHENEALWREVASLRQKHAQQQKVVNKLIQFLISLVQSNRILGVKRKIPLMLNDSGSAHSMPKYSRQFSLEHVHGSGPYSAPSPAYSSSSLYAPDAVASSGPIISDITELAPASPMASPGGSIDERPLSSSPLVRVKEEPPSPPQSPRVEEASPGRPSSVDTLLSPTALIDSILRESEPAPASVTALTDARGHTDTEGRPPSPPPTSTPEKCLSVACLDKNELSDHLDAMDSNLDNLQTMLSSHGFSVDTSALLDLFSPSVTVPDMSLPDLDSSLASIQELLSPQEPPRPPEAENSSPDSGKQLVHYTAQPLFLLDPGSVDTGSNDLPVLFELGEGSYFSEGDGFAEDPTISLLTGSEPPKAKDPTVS
# Chain of ELF4 (Q99607 whole entry): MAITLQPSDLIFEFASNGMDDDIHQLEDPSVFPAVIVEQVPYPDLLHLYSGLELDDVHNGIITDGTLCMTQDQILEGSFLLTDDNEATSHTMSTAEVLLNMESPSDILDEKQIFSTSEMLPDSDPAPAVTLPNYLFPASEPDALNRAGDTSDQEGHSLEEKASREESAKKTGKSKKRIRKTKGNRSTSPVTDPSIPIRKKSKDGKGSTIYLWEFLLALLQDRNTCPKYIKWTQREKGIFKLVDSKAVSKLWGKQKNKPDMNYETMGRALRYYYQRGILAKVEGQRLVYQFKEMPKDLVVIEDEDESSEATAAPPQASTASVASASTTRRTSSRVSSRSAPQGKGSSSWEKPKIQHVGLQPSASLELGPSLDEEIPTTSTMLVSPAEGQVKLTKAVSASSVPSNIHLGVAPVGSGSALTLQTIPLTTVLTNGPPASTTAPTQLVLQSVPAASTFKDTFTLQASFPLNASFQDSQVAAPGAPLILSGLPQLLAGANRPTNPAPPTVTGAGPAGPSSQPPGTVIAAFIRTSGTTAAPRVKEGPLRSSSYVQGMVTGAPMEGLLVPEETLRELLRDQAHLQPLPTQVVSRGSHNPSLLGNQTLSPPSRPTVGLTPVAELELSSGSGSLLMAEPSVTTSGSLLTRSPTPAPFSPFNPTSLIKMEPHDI
sequence,measurement,setting,value
CGTAAT,binding signal,FEV,"1.19 fold enrichment (6-mer frequency, TF over GST control)"
same,binding signal,ETV5,"1.21 fold enrichment (6-mer frequency, TF over GST control)"
same,binding signal,HSF1,"1.5 fold enrichment (6-mer frequency, TF over GST control)"
same,binding signal,SPIC,"1.14 fold enrichment (6-mer frequency, TF over GST control)"
same,binding signal,ELF4,"1.22 fold enrichment (6-mer frequency, TF over GST control)"
same,binding signal,ELK4,"1.17 fold enrichment (6-mer frequency, TF over GST control)"
same,binding signal,ETV2,"1.17 fold enrichment (6-mer frequency, TF over GST control)"
same,binding signal,ELF3,"1.29 fold enrichment (6-mer frequency, TF over GST control)"
same,binding signal,CRX,"1.94 fold enrichment (6-mer frequency, TF over GST control)"
same,binding signal,ETV1,"1.24 fold enrichment (6-mer frequency, TF over GST control)"
